According to PubChem BioAssay (NCI):
This is part of a sample that, as a whole, favours compounds with a hit. Of some 79,000 tested, about 15% had one in any assay. No stated cut-off is given here; in the data, active means growth inhibition above about 70%; inactive means the rest.

What was measured:
[1] = NCI Yeast Anticancer Drug Screen. Data for the rad50 strain (AID 155);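 further: 0% = growth of vehicle-only cultures of the same strain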; settings: S. cerevisiae rad50 strain growth inhibition; at 50.0 µM; stronger effect = higher value
Summary of the method: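 Yeast carrying a defined DNA repair defect were exposed to test compounds, and growth was compared with vehicle-treated controls to give percent inhibition.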

[2] = NCI Yeast Anticancer Drug Screen. Data for the mec2-1 strain (AID 157); settings: S. cerevisiae mec2-1 strain, at 50.0 µM, stronger effect = higher value
Summary of the method: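 Mutant yeast (mec2-1) grown with compound; growth inhibition relative to vehicle control reported.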

[3] = NCI Yeast Anticancer Drug Screen. Data for the sgs1 mgt1 strain (AID 161);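 further: 0% = growth of cultures given vehicle only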; settings: S. cerevisiae sgs1 mgt1 strain, at 50.0 µM, stronger effect = higher value
Summary of the method: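 Percent growth inhibition was derived by comparing compound-exposed mutant yeast with vehicle-exposed cultures. The strain carries alterations in DNA damage repair.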

[4] = NCI Yeast Anticancer Drug Screen. Data for the cln2 rad14 strain (AID 165);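 further: 0% = growth equal to vehicle treated cultures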; settings: S. cerevisiae cln2 rad14 strain, at 50.0 µM, stronger effect = higher value
Summary of the method: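 Readout is yeast growth inhibition versus vehicle-treated controls, using a strain with cln2 and rad14 alterations exposed to compound.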

[5] = NCI Yeast Anticancer Drug Screen. Data for the bub3 strain (AID 167); settings: S. cerevisiae bub3 mutant strain, at 50.0 µM, stronger effect = higher value
Summary of the method: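 Compounds were applied to a genetically altered yeast strain carrying a cell-cycle control defect. Growth inhibition was scored against vehicle-treated controls.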

[6] = NCI Yeast Anticancer Drug Screen. Data for the mlh1 rad18 strain (AID 175); settings: S. cerevisiae mlh1 rad18 strain growth inhibition; at 50.0 µM; stronger effect = higher value
Summary of the method: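 Genetically defined yeast (DNA repair-deficient) exposed to compounds; growth inhibition determined relative to vehicle.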

Measured: growth inhibition

O=C(O)CCC(=O)Nc1ccc(Cl)cc1
inactive: [1] 8% | [2] 5.7% | [3] -0.05% | [4] -16.1% | [5] 5.15% | [6] 5.55%

COC1OC(CO)C(OC(C)=O)C(OC(C)=O)C1OC(C)=O (configuration not stated)
inactive: [1] -2.05% | [2] 16.5% | [3] 2.9% | [4] -14.5% | [5] 12.6% | [6] 1.8%

Nc1c(Cl)cc(Cl)cc1C(=O)O
inactive: [1] -5.05% | [2] -10.5% | [3] 0.35% | [4] -28.7% | [5] -11.2% | [6] -16.1%

Cc1c(C(=O)CC(=O)C(=O)Nc2c(C(C)C)cccc2C(C)C)[n+](=O)c2ccccc2n1[O-]
inactive: [1] 35.6% | [2] 39.5% | [3] 22.2% | [4] 40.5% | [5] 29.8% | [6] 36%

COc1cccc(NC(=O)NC(C)(C)C)c1
inactive: [1] 8.2% | [2] -16.1% | [3] 1.2% | [4] -42.1% | [5] -0.7% | [6] -0.05%

CCCCCCCCCCCCCCCC(=O)NCNC(=O)CCCCCCCCCCCCCCC
inactive: [1] -2.15% | [2] -9.75% | [3] -20.4% | [4] -6.55% | [5] 2.65% | [6] -14.2%

CCCC(=O)Oc1ccccc1C1CCCCC1
inactive: [1] 15.9% | [2] 23.8% | [3] 12.3% | [4] 21.3% | [5] 7.35% | [6] 3.45%

CCSc1cccc(C(=O)O)c1
inactive: [1] -23.1% | [2] -2.9% | [3] -3.4% | [4] -27.8% | [5] -22.9% | [6] -7.8%

CCN(CC)CCOCC1CCCN2CCCCC12 (configuration not stated)
inactive: [1] -9.5% | [2] -9.8% | [3] -1.75% | [4] 5.75% | [5] 16.1% | [6] -50.1%

COc1cc(Br)cc2nc(-c3cccs3)oc12
inactive: [1] -15.3% | [2] -46.9% | [3] -62.2% | [4] -24.6% | [5] -8.1% | [6] -32.5%

O=c1c(-c2ccccc2)c2oc(c1-c1ccccc1)CSCc1cccc(c1)CSC2
inactive: [1] 15% | [2] -0.1% | [3] -3.55% | [4] -28.9% | [5] -20.6% | [6] 7.8%

CC(C)(NC(=O)OC12CC3CC(CC(C3)C1)C2)C(=O)O
inactive: [1] -11.1% | [2] -20.1% | [3] 3.1% | [4] -12.6% | [5] 3.45% | [6] -5.35%

Cc1[nH]c(=O)nc(CC(O)(c2ccccc2)c2ccccc2)c1-c1ccccc1
inactive: [1] -31.6% | [2] -38.1% | [3] -22% | [4] 14.2% | [5] -6.05% | [6] -26.1%

CC(=O)Nc1ncc2ccccc2c1-c1ccc(NC(=O)CCCl)cc1
inactive: [1] -0.65% | [2] 19.4% | [3] 19.8% | [4] -1.3% | [5] 3.6% | [6] 12.8%

Cc1ccc(-n2cnc3c(Cl)ncnc32)cc1
inactive: [1] -18.1% | [2] -0.05% | [3] -12.1% | [4] -15.2% | [5] -16.8% | [6] 3.3%

O=C(O)c1cccc(C(=O)O)c1C(=O)O.[NH-]C1CCCCC1[NH-].[Pt+2]
inactive: [1] -17.8% | [2] 0.1% | [3] -15.5% | [4] 22.1% | [5] 7.8% | [6] -34.3%

O/N=C\c1cccc[n+]1Cc1ccc2ccccc2c1Br
inactive: [1] -1.7% | [2] 1.95% | [3] -7.55% | [4] -7.05% | [5] 10.7% | [6] -1.75%

CC1=CC(C)(C)SC(=S)N1
inactive: [1] 24.9% | [2] 5.3% | [3] 19.8% | [4] -60.6% | [5] -3.35% | [6] 29.3%

O=[N+]([O-])c1ccc(OC2CC3C4C=CC3C2C4)c([N+](=O)[O-])c1 (configuration not stated)
inactive: [1] -27.9% | [2] -17.1% | [3] -5.45% | [4] 20.8% | [5] -9.6% | [6] -24.6%

Cc1ccc(S(=O)(=O)c2cc3ccccc3oc2=O)cc1
inactive: [1] -1.25% | [2] 1% | [3] -8.2% | [4] -40% | [5] -11.2% | [6] -9.65%

COC(=O)C(=NNc1ccccc1[N+](=O)[O-])C(=O)OC
inactive: [1] 15.9% | [2] 5% | [3] 23.1% | [4] 33.8% | [5] 19.8% | [6] -2.6%

COc1ccc(-c2cc(-c3ccccc3)nc(/N=C\c3ccccc3)n2)c(O)c1
inactive: [1] -10.7% | [2] -20.4% | [3] -15.5% | [4] -17.9% | [5] -34.7% | [6] -51.2%

COc1cccc2c1c1ccc3c(c1n2C)C(=O)C=CC3=O
inactive: [1] 23.6% | [2] 22.6% | [3] 21.9% | [4] 11.2% | [5] 4.85% | [6] 20.6%

COC(=O)C1(CC(=O)C(c2ccccc2)c2ccccc2)NC(=S)NC(=O)C1C#N (configuration not stated)
inactive: [1] 5.6% | [2] 4.65% | [3] -12.8% | [4] -2.7% | [5] 0.55% | [6] -8.9%

O=C1C=C(NCCc2ccccc2)c2ccccc2C1=O
inactive: [1] 38.5% | [2] -8.6% | [3] 16.6% | [4] 9.15% | [5] 40.4% | [6] -5.1%

C=CC(C)c1cccc(C=O)c1O (configuration not stated)
inactive: [1] 0.3% | [2] -7.3% | [3] -0.3% | [4] -32% | [5] 17.8% | [6] 15.2%

CC1OC2(CC(OCc3ccccc3)C1OCc1ccccc1)OCCO2 (configuration not stated)
inactive: [1] -10.9% | [2] -3.85% | [3] -8.7% | [4] -4.8% | [5] 21.6% | [6] -31.9%

Cc1ccc(SCCSc2ccc(C)cc2)cc1
inactive: [1] 17.7% | [2] 5.8% | [3] 3% | [4] -5.7% | [5] 29.5% | [6] 39.5%

Nc1nc(N)c2nc(/C=C/c3ccc4c(c3)OCO4)cnc2n1
inactive: [1] -2.25% | [2] -25.4% | [3] -4.5% | [4] 2.15% | [5] -9.1% | [6] -13.8%

Cc1ccc(Cl)c(NC(=O)COc2ccc(Cl)cc2)c1
inactive: [1] -1.2% | [2] 28.3% | [3] 22.3% | [4] -6.6% | [5] 32.7% | [6] 26.4%

C/C(=N/Nc1ccc([N+](=O)[O-])cc1[N+](=O)[O-])C(C)(C)C
inactive: [1] -3.05% | [2] -13.2% | [3] 0.35% | [4] 3.15% | [5] -8.75% | [6] -13.2%

COc1ccc2c(=O)c([Se]c3coc4cc(OC)ccc4c3=O)coc2c1
inactive: [1] 7.2% | [2] -17.1% | [3] 3.15% | [4] -52.5% | [5] -23.1% | [6] 3.25%

CCCCN(CCCC)CC(O)c1cc(-c2ccc(Cl)cc2)nc2c(Cl)cc(Cl)cc12 (configuration not stated)
inactive: [1] 26.4% | [2] 5.05% | [3] 10.3% | [4] 18.1% | [5] 0.45% | [6] 28.9%

O=C(O)C1CCC(=O)N1Cc1csc(-c2ccccc2)n1 (configuration not stated)
inactive: [1] -23.8% | [2] -19.6% | [3] -1.45% | [4] -19.6% | [5] -7.15% | [6] 2.7%

O=S(=O)(c1ccc(O)c(Cl)c1)c1ccc(O)c(Cl)c1
inactive: [1] 32.8% | [2] 37.5% | [3] 16.1% | [4] 36.7% | [5] 47.2% | [6] 31.1%

COc1ccc(/C=N/n2cnc3c(c2=O)SC(=C(C#N)C#N)N3c2ccccc2)cc1
inactive: [1] -5.4% | [2] -35.5% | [3] -15.6% | [4] -16.1% | [5] -19.5% | [6] -41%

CCCCCCC#CC(=O)O
inactive: [1] 7.8% | [2] -3.6% | [3] 0.5% | [4] 16.1% | [5] -4.3% | [6] 30.4%
